Results reported in PubChem BioAssay (NCI).
About 83,000 compounds went through this panel and 20% of them were active in at least one assay; those are over-represented in the sample as a whole.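 Single-dose data. Exposure time 48 hours. Values below 10 considered active.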 Activity calls are given as the source filed them.

Experiments:
Experiment in all cases: NCI-60 one-dose screen, 48 h (100 = growth as untreated, 0 = no growth, -100 = all killed)
Settings in all cases: 10 µM unless noted
SK-MEL-2 melanoma = system: SK-MEL-2 melanoma
EKVX NSCLC = system: EKVX NSCLC
SN12C renal = system: SN12C renal
UO-31 renal = system: UO-31 renal
TK-10 renal = system: TK-10 renal
ACHN renal = system: ACHN renal
CAKI-1 renal = system: CAKI-1 renal
CCRF-CEM leukemia = system: CCRF-CEM leukemia
MOLT-4 leukemia = system: MOLT-4 leukemia
RPMI-8226 leukemia = system: RPMI-8226 leukemia
OVCAR-8 ovarian = system: OVCAR-8 ovarian
OVCAR-5 ovarian = system: OVCAR-5 ovarian
OVCAR-4 ovarian = system: OVCAR-4 ovarian
SK-OV-3 ovarian = system: SK-OV-3 ovarian
IGROV1 ovarian = system: IGROV1 ovarian
OVCAR-3 ovarian = system: OVCAR-3 ovarian
HS 578T breast = system: HS 578T breast
NCI/ADR-RES ovarian = system: NCI/ADR-RES ovarian
SR leukemia = system: SR leukemia

| Compound | growth (SK-MEL-2 melanoma) | growth (EKVX NSCLC) | growth (SN12C renal) | growth (UO-31 renal) | growth (TK-10 renal) | growth (ACHN renal) | growth (CAKI-1 renal) | growth (CCRF-CEM leukemia) | growth (MOLT-4 leukemia) | growth (RPMI-8226 leukemia) | growth (OVCAR-8 ovarian) | growth (OVCAR-5 ovarian) | growth (OVCAR-4 ovarian) | growth (SK-OV-3 ovarian) | growth (IGROV1 ovarian) | growth (OVCAR-3 ovarian) | growth (HS 578T breast) | growth (NCI/ADR-RES ovarian) | growth (SR leukemia) |
| --- | --- | --- | --- | --- | --- | --- | --- | --- | --- | --- | --- | --- | --- | --- | --- | --- | --- | --- | --- |
| NC(=S)N/N=C(\c1ccc(Cl)cc1)C1CC1 | 106% (inactive) | 69.8% (inactive) | 83% (inactive) | 58.7% (inactive) | 102% (inactive) | 88.4% (inactive) | 81.1% (inactive) | 63.2% (inactive) | 46.9% (inactive) | 67.3% (inactive) | 70.9% (inactive) | 95.5% (inactive) | 68.2% (inactive) | 92.8% (inactive) | 45.7% (inactive) | 58.2% (inactive) | 99.6% (inactive) | 67.3% (inactive) | – |
| CCCCCCc1nc2nc(Cl)c(Cl)nc2[nH]1 | 63.4% (inactive) | 52.6% (inactive) | 60.8% (inactive) | 52.6% (inactive) | 76.9% (inactive) | 67.4% (inactive) | 39.1% (inactive) | 47.8% (inactive) | 49% (inactive) | 28.2% (inactive) | 71.9% (inactive) | 97.4% (inactive) | – | 92% (inactive) | 57.7% (inactive) | 40.2% (inactive) | 76.4% (inactive) | 66.7% (inactive) | 62.9% (inactive) |
| CC(=O)c1cc2c(N)c(C(=O)Nc3cncc4ccccc34)sc2nc1C | 91.2% (inactive) | 100% (inactive) | 95.3% (inactive) | 80.1% (inactive) | 119% (inactive) | 97.1% (inactive) | 83.8% (inactive) | 104% (inactive) | 90.3% (inactive) | 94.9% (inactive) | 104% (inactive) | – | 113% (inactive) | 93.6% (inactive) | 104% (inactive) | 110% (inactive) | 95.3% (inactive) | 104% (inactive) | 77.5% (inactive) |
| C#CC(=O)Nc1cccc(Nc2nc3c(c(NCc4ccccc4)n2)CCCC3)c1 | -69.1% (active) | -62.3% (active) | -30.7% (active) | -91.6% (active) | -97.2% (active) | -93.5% (active) | -85.4% (active) | -8.54% (active) | -24.9% (active) | -23.7% (active) | -89.6% (active) | – | -95.3% (active) | -98.5% (active) | -42.6% (active) | -82.9% (active) | -5.41% (active) | 5.07% (active) | -27% (active) |
| Cc1[nH]n(-c2cccc(Cl)c2)c(=O)c1/C=C1\C=Nc2ccc(Br)cc21 | 73.4% (inactive) | 41.1% (inactive) | 3.46% (active) | -9.91% (active) | -51.3% (active) | 11.6% (inactive) | 22.4% (inactive) | 6.42% (active) | 26.9% (inactive) | 14.1% (inactive) | 9.67% (active) | 30.5% (inactive) | -89.9% (active) | -25% (active) | 19.3% (inactive) | -47.2% (active) | 0.668% (active) | 16.3% (inactive) | – |
| Cc1n[nH]c(C)c1-c1c(C)n[nH]c1C | 29.9% (inactive) | 18.2% (inactive) | 9.52% (active) | -0.471% (active) | 13% (inactive) | -47.7% (active) | -36% (active) | 12.3% (inactive) | 0.721% (active) | – | 12.4% (inactive) | 2.14% (active) | -17.5% (active) | 46.8% (inactive) | 5.52% (active) | -53.4% (active) | -8.48% (active) | 9.39% (active) | -6.74% (active) |
| FCc1nc2nc(Cl)c(Cl)nc2[nH]1 | 107% (inactive) | 103% (inactive) | 109% (inactive) | 94.5% (inactive) | 92.7% (inactive) | 99.5% (inactive) | 91.6% (inactive) | 104% (inactive) | 97.8% (inactive) | 97% (inactive) | 102% (inactive) | 93.3% (inactive) | – | 97.1% (inactive) | 108% (inactive) | 108% (inactive) | 101% (inactive) | 107% (inactive) | 95.9% (inactive) |
| COc1cc2nc(-c3ccc(C(F)(F)F)cc3)cc(OCCN3CCCC3)c2cc1OC | 105% (inactive) | 68.8% (inactive) | 72.2% (inactive) | 54.2% (inactive) | 92.9% (inactive) | 84.1% (inactive) | 68.7% (inactive) | 77.8% (inactive) | 74.2% (inactive) | 55.9% (inactive) | 91% (inactive) | 67.6% (inactive) | 94.9% (inactive) | 86.3% (inactive) | 60.9% (inactive) | – | 79.8% (inactive) | 72.9% (inactive) | 29.9% (inactive) |
| NC(=O)c1cccc(-n2ccc3cc(NC(=O)Nc4cc(C(F)(F)F)cc(C(F)(F)F)c4)ccc32)n1 | 76.6% (inactive) | 40.5% (inactive) | 35.9% (inactive) | 47.4% (inactive) | 62.8% (inactive) | 39.9% (inactive) | 41.4% (inactive) | 53.7% (inactive) | 26.4% (inactive) | – | 37.2% (inactive) | 72.4% (inactive) | 44% (inactive) | 73.7% (inactive) | 29.8% (inactive) | 39.1% (inactive) | 38.6% (inactive) | – | 44.3% (inactive) |
| CC(=O)N1c2ccccc2NC2=C(C(=O)N(C)C2(C)C)C1C (stereo unspecified) | 8.92% (active) | 61.5% (inactive) | 40.7% (inactive) | 82% (inactive) | 87.1% (inactive) | 97% (inactive) | 71.9% (inactive) | 20.7% (inactive) | 33.3% (inactive) | 12.6% (inactive) | 65.8% (inactive) | 62.5% (inactive) | 55.2% (inactive) | 55.4% (inactive) | 39.6% (inactive) | – | 20.4% (inactive) | 102% (inactive) | 16.7% (inactive) |
| CCNNC(=O)[C@@H]1[C@H](c2cc(OC)c(OC)c(OC)c2)c2cc3c(cc2[C@H](O)[C@H]1CO)OCO3 | 21.6% (inactive) | 44.8% (inactive) | 24% (inactive) | 42% (inactive) | 41.6% (inactive) | 28.6% (inactive) | 29.3% (inactive) | 14.6% (inactive) | 12.8% (inactive) | 32.8% (inactive) | -13.3% (active) | 33.6% (inactive) | 35.2% (inactive) | 1.47% (active) | 20.8% (inactive) | -47.8% (active) | 23.1% (inactive) | -13.7% (active) | – |
| CC1(C)CC[C@]2(C(=O)NCC#CCN3CCOCC3)CC[C@]3(C)C(=CC[C@@H]4[C@@]5(C)Cc6c([nH]c7ccccc67)C(C)(C)[C@@H]5CC[C@]43C)[C@@H]2C1 | 94.6% (inactive) | 96.8% (inactive) | 94.4% (inactive) | 81.6% (inactive) | 95.7% (inactive) | 73.1% (inactive) | 81.9% (inactive) | 83.1% (inactive) | 72.3% (inactive) | 57.9% (inactive) | 90.8% (inactive) | 99.6% (inactive) | 91% (inactive) | 97.8% (inactive) | 116% (inactive) | – | 107% (inactive) | 97% (inactive) | 90.9% (inactive) |
| O=C1c2ccccc2-c2c1c1c(NCCCO)nc3ccccc3c1n2Cc1ccccc1 | 48.5% (inactive) | 17.8% (inactive) | 18.6% (inactive) | -40.9% (active) | -20.2% (active) | 50.1% (inactive) | 33.9% (inactive) | 36% (inactive) | 16.9% (inactive) | 46.2% (inactive) | 25.9% (inactive) | 45.6% (inactive) | 10.7% (inactive) | 23.8% (inactive) | 15.7% (inactive) | 14.4% (inactive) | – | 3.37% (active) | 5.22% (active) |
| CCSc1ccc2c(c1)N(CCCN1CCN(C)CC1)c1ccccc1S2 | 69% (inactive) | 59.3% (inactive) | 57.6% (inactive) | 9.67% (active) | 55.6% (inactive) | 43.5% (inactive) | 50% (inactive) | 27.9% (inactive) | 18.5% (inactive) | 32.1% (inactive) | 76.3% (inactive) | 70% (inactive) | 61.2% (inactive) | 78.7% (inactive) | – | 58.2% (inactive) | 61.4% (inactive) | 60.8% (inactive) | -15% (active) |
| Cc1ccc(S(=O)(=O)Nc2ccc(Cl)cc2)cc1 | 135% (inactive) | 90.4% (inactive) | 94.3% (inactive) | 82.1% (inactive) | 118% (inactive) | 99.8% (inactive) | 82.3% (inactive) | 95.8% (inactive) | 105% (inactive) | 101% (inactive) | 102% (inactive) | 97.3% (inactive) | 89.7% (inactive) | 112% (inactive) | 98.9% (inactive) | 115% (inactive) | 100% (inactive) | 91.9% (inactive) | – |
| COc1ccc(/C=C/C(=O)c2ccc(OC)c(OC)c2)cc1O | 99.9% (inactive) | 87.4% (inactive) | 73.8% (inactive) | 63.9% (inactive) | 83.8% (inactive) | 86% (inactive) | 62.9% (inactive) | 62.5% (inactive) | 67.2% (inactive) | 65.2% (inactive) | 28.5% (inactive) | 97.5% (inactive) | – | 104% (inactive) | 74.5% (inactive) | 18.8% (inactive) | 92.6% (inactive) | 5.7% (active) | 18.6% (inactive) |
| N#CSCC1CC(O)(c2ccccc2)C(c2ccccc2)C(c2ccc(F)cc2)O1 (stereo unspecified) | 53.6% (inactive) | 14% (inactive) | -26.9% (active) | 11.2% (inactive) | 0.365% (active) | 25.2% (inactive) | 15.2% (inactive) | 12.2% (inactive) | -22% (active) | 12.4% (inactive) | 44.6% (inactive) | 51.3% (inactive) | 15.8% (inactive) | 80.2% (inactive) | 17.1% (inactive) | -84.2% (active) | -11.2% (active) | 35.3% (inactive) | -3.15% (active) |
